Screens from PubChem.
Shown are actives, neighbours in structure and some others; about 5.4% of the full set was active somewhere.
DAX1 inh: NR0B1 (DAX1) inhibition; HEK293 Gal4-DAX1 luciferase reporter, luminescence; inhibition, % at 6.75 µM; 0.99% of 340,000 active; AID 504766; P51843;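 active = inhibition above the mean over all tested compounds plus 3 SD, cut at about 4.2% in these data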;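 note: inhibition shows as a rise in luminescence from relieved DAX1 repression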
Target sequence (P51843 207-470 limits assumed): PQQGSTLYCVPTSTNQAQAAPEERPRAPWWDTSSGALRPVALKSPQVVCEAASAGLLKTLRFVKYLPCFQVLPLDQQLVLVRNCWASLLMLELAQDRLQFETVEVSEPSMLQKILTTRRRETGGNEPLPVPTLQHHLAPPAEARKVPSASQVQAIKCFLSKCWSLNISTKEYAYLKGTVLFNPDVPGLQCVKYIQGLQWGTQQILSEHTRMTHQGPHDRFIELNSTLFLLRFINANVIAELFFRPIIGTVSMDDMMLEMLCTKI
HSF1 inh: HSF1 inhibition | NIH3T3-HGL HSE-luciferase, MG132-induced, luminescence 8 h; hits give low values | 0.77% of 300,000 active | activity change, negative = inhibition, % at 7.5 µM (by protocol);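 active = more than half of replicate wells show activity change below -50%, luminescence cut by over half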;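 note: luciferase reports HSF-1 transcriptional activity via heat shock element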
HSF1 activator: increases HSF-1 driven luciferase reporter signal | NIH3T3-HGL HSF-1 luciferase reporter, MG132, 8 h; 100% = twice DMSO control signal | activation, % at 9 µM | 1.7% of 300,000 active | AID 504408;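 active = mean replicate activation of at least 50% with a set share of replicates each reaching 50%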
AHR act: activators of human aryl hydrocarbon receptor; AID 2796; activation, % at 5 µM; 2.5% of 320,000 active; P35869; AHR-responsive luciferase reporter cells, luminescence; in the data active = activation above about 47%
GAA850 FXN act: activators of GAA850 frataxin (FXN) promoter | HEK293 lucGAA850 FXN promoter luciferase reporter, 24 h; percent of 10 µM SAHA response | activation, % at 6 µM | 0.56% of 360,000 active;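 active = activation above the average of all compounds screened plus 3 SD, cutoff fixed separately per campaign, cut at about 7.5% in these data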
Hits are given with their value; - = inactive; . = no result given.

SMILES	DAX1 inh	HSF1 inh	HSF1 activator	AHR act	GAA850 FXN act
O=C(CCc1nnc(C2CCCCC2)o1)NCc1ccc(F)c(F)c1	5.6	-	-	-	-
COC(=O)CCCn1nc(NC(=O)COc2ccc(F)cc2)cc1C	-	-	-	-	-
O=C(OCC(=O)c1c[nH]c2ccccc12)c1ccc(F)c(S(=O)(=O)N2CCOCC2)c1	-	.	.	.	-
O=c1oc2ccc3ccccc3c2cc1-c1nc2ccccc2o1	-	-	-	-	-
CCc1c(C)nc2ccc(Br)cc2c1Cl	-	-	-	-	-
O=C(O)CCc1nn2c3ccccc3nc2n(Cc2ccccc2)c1=O	-	-	-	-	-
CN1C(=O)c2ccc(C(=O)Nc3ccccc3O)cc2C1=O	-	-	-	56	-
Cc1ccc(Nc2nc(N)nc(CSc3ncccn3)n2)cc1	-	-	66	68	-
Cc1ccc(-n2c(C)cc(C(=O)COC(=O)c3ccc[nH]c3=O)c2C)cc1C	-	-	-	-	-
COc1ccccc1C(=O)NNC(=O)CCC(=O)NCc1ccccc1	-	-	-	-	-
CCNc1nc(Cl)nc(NCCOc2ccc(C)cc2)n1	-	-	-	-	-
CCNC(=O)CC1C(=O)N(c2ccc(C)cc2)C(=O)N1CCC(C)C (centres undefined)	-	-	-	-	-
N/C(=N\OC(=O)COc1ccc2ccccc2c1)c1cccnc1	-	-	-	-	-
CSCCC(NC(=O)c1ccccc1Br)C(=O)NNC(=O)c1ccncc1 (centres undefined)	-	.	.	-	-
CCNC(=O)C1(C)CCN(C(=O)c2cc(F)ccc2C)C1 (centres undefined)	.	.	.	.	-
CC(=O)NCCc1csc(-c2ccccc2)n1	-	-	-	-	-
Cc1ccc(-c2cnco2)cc1	6.3	-	-	-	-
COc1ccc2[nH]c3c(c2c1)CCN1C(=O)N([C@@H](C)C(=O)NCC2CCCO2)C(=O)[C@]31C (some centres undefined)	5.7	-	-	-	-
CC(=O)N1CCN(C2=NC(=O)C(=C3CCCCC3)S2)CC1	-	-	-	-	-
O=C(NC1=NCCS1)C1CC(=O)N(c2ccc(F)cc2)C1 (centres undefined)	-	-	87	-	-
O=C(Nc1cccc(NC(=O)c2cccs2)c1)c1ccc([N+](=O)[O-])o1	-	-	78	-	-
Cn1cc(CNCCN2CCCCC2=O)c(-c2cccc(Cl)c2)n1	-	-	-	-	-
Cc1cc(C)cc(OCCNC(=O)c2cc(S(=O)(=O)N3CCOCC3)ccc2F)c1	-	-	-	-	-
Cc1c(Cl)c(C(=O)NNC(=S)Nc2ccc(F)cc2)nn1C	-	-	58.9	-	-
Cc1cc(-c2ccc(Br)s2)nc(-n2cccc2)n1	-	-	-	.	-
SMILES	DAX1 inh	HSF1 inh	HSF1 activator	AHR act	GAA850 FXN act
COC(=O)c1c(NC(=O)C2COc3ccccc3O2)sc2c1CCN(C(=O)OC)C2 (centres undefined)	-	.	.	.	-
COc1cc(NC(=O)c2cccnc2)c(OC)cc1NC(=O)c1ccc(Br)cc1	-	-	-	-	-
COc1ccc(NC(=O)[C@H](C)NS(=O)(=O)c2ccc(NC(C)=O)cc2)cc1Cl	-	.	.	.	-
Cc1ccc(N=Nc2c(N)nn3c(C)cc(C)nc23)cc1	-	-	-	58	-
Cc1cc(C)cc(NC(=O)C2C3C=CC4(O3)C2C(=O)N(CCN2CCCCC2)C4C(=O)NC2CCCCC2)c1 (centres undefined)	-	-	-	-	-
COc1ccc(-c2cc(=O)c3cc(OC)c(OC)cc3[nH]2)cc1	-	-	-	62.3	-
C/C(=N\O)c1noc(C)c1C(=O)Nc1nccs1	-	-	-	50	-
COc1ccccc1NC(=O)c1ccc2nsnc2c1	-	-	-	55.6	-
COc1ccc2oc(=O)c(C(=O)NCc3ccccc3)cc2c1	-	-	-	-	-
CC(=O)C1=C(O)C(=O)OC1c1ccc(Cl)cc1 (centres undefined)	4.4	-	-	-	-
CN(Cc1ccccc1)C(=C(Cl)Cl)C(=C1NCCN1)[N+](=O)[O-]	-	-	-	-	-
[O-]/[N+](=C\c1ccco1)c1ccc(Cl)cc1	-	-	99	-	-
[O-]/[N+](=C/c1ccco1)c1ccccc1	-	-	-	-	-
C[n+]1c(/C=C/c2ccc3c(c2)OCO3)ccc2ccccc21	6.0	-72	-	-	-
